# This is a sample that favours compounds with a hit; in the whole collection about 18% have one here.
# DT40 TDP1 CPT – DT40-hTDP1 cell growth loss with CPT; hit rate 12% among 420,000; Potency, µM (highest dose often 46.2 µM), for the others: at the top dose activity change, negative = growth inhibition, hits mostly inhibitors; AID 686979; chicken DT40 Tdp1-/-;hTDP1 cells + 20 nM CPT, ATP luminescence, 48 h; note: nearly all actives have a fitted effect of over 55% in size
#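 Chicken DT40 Tdp1-/- cells complemented with human TDP1, 400 cells/well, exposed to compounds plus 20 nM camptothecin for at least 48 h at 37 C; viability read as ATP content by CellTiter-Glo luminescence.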
# PLK1 PBD inh – inhibitors of human PLK1 polo-box domain binding; Plk1 PBD binding of FITC phosphopeptide, fluorescence polarization; Potency, µM, for the others: max response, negative = inhibition, actives largely listed as inhibitors; hit rate 2.8% among 360,000; AID 720504; note: series mostly up to about 57 µM; nearly all actives have a fitted effect of over 65% in size
# Target sequence (P53350 whole entry, looked up, the tested form may be a part): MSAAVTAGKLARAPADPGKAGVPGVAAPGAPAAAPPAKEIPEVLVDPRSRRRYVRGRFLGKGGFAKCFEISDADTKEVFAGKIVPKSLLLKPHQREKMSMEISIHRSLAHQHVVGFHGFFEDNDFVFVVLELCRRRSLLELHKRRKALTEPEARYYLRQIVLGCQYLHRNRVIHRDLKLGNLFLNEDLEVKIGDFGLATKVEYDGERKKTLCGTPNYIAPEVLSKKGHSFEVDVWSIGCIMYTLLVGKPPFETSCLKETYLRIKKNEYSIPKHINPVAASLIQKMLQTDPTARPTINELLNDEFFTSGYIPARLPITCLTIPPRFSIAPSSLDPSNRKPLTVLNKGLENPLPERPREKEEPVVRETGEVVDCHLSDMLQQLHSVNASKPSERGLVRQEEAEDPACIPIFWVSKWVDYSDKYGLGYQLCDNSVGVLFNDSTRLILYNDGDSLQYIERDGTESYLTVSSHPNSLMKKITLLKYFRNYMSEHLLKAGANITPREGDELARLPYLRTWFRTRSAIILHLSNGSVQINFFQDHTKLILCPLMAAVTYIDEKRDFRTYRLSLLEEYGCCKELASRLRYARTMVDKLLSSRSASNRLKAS
# KAT2A inh – GCN5L2 (KAT2A) acetyltransferase inhibition; GCN5L2 HAT assay, ThioGlo1 CoA-SH fluorescence; Potency, µM (highest dose often 58.9 µM), without a hit: top-dose activity change, negative = inhibition, actives largely listed as inhibitors; hit rate 0.21% among 390,000; AID 504327
#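 Free CoA generated was detected with ThioGlo1 (50uM) fluorescence at Ex340nm/Em540nm, read immediately and after 20 min at room temperature. Enzyme, 20 nM in HEPES pH 7.5 buffer, saw compounds 15 min before adding 75uM H3(1-25) peptide and 70uM acetyl-CoA.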
# TDP1 cell noCPT – qHTS for Inhibitors of human tyrosyl-DNA phosphodiesterase 1 (TDP1): qHTS in cells in absence of CPT; DT40 Tdp1-/- hTDP1 cells, no CPT, ATP luminescence, 48 h; Potency, µM (titrated, usually from 46.2 µM), inactives show top-dose activity change, negative = growth inhibition, hits mostly inhibitors; hit rate 15% among 420,000; note: nearly all actives have a fitted effect of over 55% in size
#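 Growth of hTDP1-complemented DT40 Tdp1-knockout cells is measured by ATP luminescence after at least 48 hr compound exposure at 37 °C, with DMSO substituting for the 20 nM CPT used in the parallel screen.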
# VDR inh – vitamin D3 receptor (human) inhibition | P11473 | VDR-SRC2-3 peptide fluorescence polarization, 2 h | Potency, µM, for inactives: max response, negative = inhibition, hits mostly inhibitors | hit rate 0.93% among 400,000
#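 After 23 nl compound addition and a short centrifugation, plates sat for 2 hours at ambient temperature; polarization of fluorescence then indicated loss of VDR binding to peptide SRC2-3.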
# TDP1 block – blocks human tyrosyl-DNA phosphodiesterase 1 | recombinant TDP1, AlphaScreen DNA substrate cleavage | Potency, µM (titrated, usually from 130 µM), inactives show at the top dose activity change, negative = inhibition, most hits filed as inhibitors | hit rate 0.28% among 350,000; note: nearly all actives have a fitted effect of over 40% in size
#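 Signal: AlphaScreen proximity between streptavidin donor and anti-FITC acceptor beads on intact substrate. Reaction: Tdp1 1 nM, substrate 15 nM final, 5 min RT after 15 min compound preincubation.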
# * marks the source's active call; other numbers are inactive results; u = inconclusive; x = no result given; [ ] = another dose, or the depositor's remark. Calls come from the whole dose curve; as a rule, active = well fitted curve in the direction sought with a large enough effect; inconclusive = small, poorly fitted or top-dose-only effect, or another doubt; inactive = no such curve, though single readings can be large; an effect the other way counts as inactive or inconclusive. % is set by controls: 0 for no effect and ±100 for the full control effect; potency is the fitted concentration of half-maximal effect.
SMILES,DT40 TDP1 CPT,PLK1 PBD inh,KAT2A inh,TDP1 cell noCPT,VDR inh,TDP1 block
CC1=CC2=NC(=O)C(c3ccccc3)C(=O)N2C=C1 (stereo not given),-0.6%,3.5%,x,-8.6%,10.4%,x
Cc1ccc(S(=O)(=O)N(C)C)cc1NC(=O)COC(=O)CNC(=O)c1cccs1,-7.1%,0.8%,-2.3%,-0.7%,-0.9%,-0.7%
COc1cc(OC)cc(-c2c(C#Cc3ccsc3)c3cc(-c4cc(F)cc(F)c4)ccc3n2C)c1,u,-14.9%,-1.5%,u,-11.1%,0.5%
CN[C@H]1C[C@H]2c3[nH]c4ccc(-c5ccc(OC)cc5)cc4c3CCN2C(=O)[C@H]1[C@H](C)O,2.59µM*,-3.8%,x,3.26µM*,x,x
Cc1ccc(CCNC(=O)CCSCc2ccccc2F)cc1,-5.4%,x,3.3%,-10.0%,13.7%,5.2%
Cn1c(=NC(=O)CS(=O)(=O)c2ccccc2)sc2cc(F)ccc21,u,-15.9%,x,u,x,x
CCOC(=O)CN1C(=O)C(=O)N(Cc2ccccc2F)C1=O,9.7%,0.7%,25.2%,5.6%,-8.4%,x
CCN(CC)CCCNC(=O)c1nn(C)c2c1CSc1ccccc1-2,u,x,-12.5%,u,9.1%,2.9%
COCCn1c(SCC(=O)NC(=O)NC2CCCC2)nc2ccccc2c1=O,u,1.2%,-6.9%,u,1.1%,2.1%
Cn1nnnc1SC1CC(=O)N(c2ccccc2)C1=O (stereo not given),2.59µM*,u,-6.9%,3.26µM*,-11.6%,-2.7%
COc1ccc(CN2CCCC(N3CCN(c4ccc(OC)cc4)CC3)C2)cc1 (stereo not given),-1.0%,-22.9%,2.4%,-17.5%,-20.0%,x
CCc1ccc2[nH]c(=O)c(CN(Cc3ccccc3)Cc3nnnn3Cc3ccco3)cc2c1,u,-11.8%,-16.7%,16.4µM*,5.2%,7.8%
C=CCN1C(=O)C(CC(=O)O)SC1=Nc1ccc(C)cc1 (stereo not given),0.3%,-10.2%,-2.4%,14.4%,-6.3%,2.7%
Cc1cccc(N2CCN(C(=O)CCNS(=O)(=O)c3cccs3)CC2C)c1 (stereo not given),u,6.3%,-3.4%,20.6µM*,9.9%,7.1%
COC1C(O)C(CO)OC1n1cnc2c(NC3CCCCC3)ncnc21 (stereo not given),x,x,-12.6%,x,6.9%,7.5%
Cc1cc(N/N=C/c2ccccc2O)c2ccccc2n1,16.4µM*,6.3%,u,16.4µM*,10.1%,5.4%
COC(=O)[C@@]12CCCCN1[C@H](c1ccc(-c3cccc(Cl)c3)c(OC)c1)[C@H]1C(=O)N(C)C(=O)[C@H]12,18.4µM*,-16.1%,-12.6%,u,-1.0%,0.9%
COc1ccccc1N1CCN(S(=O)(=O)CCNC(=O)CCc2ccccc2)CC1,u,3.5%,x,16.4µM*,x,x
CCOC(=O)c1c(-c2ccc(F)cc2)csc1NC(=O)C1CC=CCC1C(=O)O (stereo not given),-3.0%,23.8µM*,-3.7%,-20.0%,u,x
CCc1ccc(CN(C)C(=O)C2CCC(=O)N(CC3CCCCC3)C2)cc1 (stereo not given),23.1µM*,3.7%,-4.3%,u,-12.6%,3.5%
CCOc1ccccc1CNC(=O)c1oc2c(c1C)-c1[nH]ncc1CC2,16.4µM*,x,-9.2%,16.4µM*,7.3%,2.9%
Cc1ccc2oc(-c3ccc(Cl)c(NC(=O)c4ccc(-c5ccccc5[N+](=O)[O-])o4)c3)nc2c1,-12.8%,x,2.1%,-19.1%,-12.1%,-1.9%
Cc1ccc(Cl)cc1N(C)C(=O)c1sc2nc3n(c(=O)c2c1C)CCCC3,u,x,-9.3%,16.4µM*,-7.8%,3.9%
Cc1ccc(S(=O)(=O)N2CCOC23CCN(C(=O)C(=O)NCc2ccccc2)CC3)cc1,u,-3.8%,-8.2%,-23.8%,-13.0%,-11.7%[0.505 µM]
CCN(CC)S(=O)(=O)c1ccc(C(=O)NCCSc2c[nH]c3ccccc23)cc1,20.6µM*,3.8%,-10.6%,u,-15.7%,-7.9%
SMILES,DT40 TDP1 CPT,PLK1 PBD inh,KAT2A inh,TDP1 cell noCPT,VDR inh,TDP1 block
Cc1cccc(-n2c(O)c(C=NC3CCS(=O)(=O)C3)c3ccccc3c2=O)c1C (stereo not given),5.17µM*,0.8%,-8.4%,u,12.8%,8.4%
COc1cccc(CNC(=O)C2CCCN(c3nn4cc(-c5ccc(C)cc5)nc4s3)C2)c1 (stereo not given),20.6µM*,x,-5.2%,14.6µM*,32.8%,-1.2%
CN(Cc1ccccc1)Cc1nc2c(c(=O)n(C)c(=O)n2C)n1Cc1ccc(Cl)cc1,u,1.1%,-4.3%,u,-6.1%,3.4%
CCOC(=O)Cn1nnnc1CN(Cc1cccs1)Cc1cc2cc(C)cc(C)c2[nH]c1=O,20.6µM*,-4.4%,-15.7%,14.6µM*,8.6%,5.0%
COc1cccc(Nc2nc(CN)cs2)n1,-21.1%,-6.7%,x,u,x,x
CC(C)CN1CCCC(N2CCN(c3cccc(Cl)c3)CC2)C1 (stereo not given),1.7%,-12.6%,-1.7%,-1.8%,1.8%,2.2%
COc1ccccc1/C=C/C(=O)OCC(=O)NC1CC1,8.5%,-0.3%,-4.2%,-7.3%,13.0%,2.5%
Cc1ccc(C(=O)Sc2cccccc2=O)cc1,0.731µM*,2.67µM*,-28.5%,0.517µM*,20µM*,x
CCC1(c2ccc(Cl)cc2)NC(=O)N(CC(=O)NC2CCCCCC2)C1=O (stereo not given),u,-6.7%,-2.7%,23.1µM*,-16.0%,-5.2%
CC(C)NC(=O)C1(C)CN(S(C)(=O)=O)CC(=O)N1Cc1ccc2c(c1)OCO2 (stereo not given),18.8%,-1.5%,x,6.0%,x,x
CNC(=S)NCCC(c1ccccc1)c1ccccc1,-22.8%,4.3%,-0.4%,-34.2%,10.6%,2.8%
Cc1ccc(S(=O)(=O)N(CC(=O)Nc2ccc(Cl)cc2)C(=O)N2CCN(C)CC2)cc1,u,-3.5%,-16.9%,-1.7%,-13.4%,x
S=c1nc(-c2cc(Cl)ccc2Cl)[nH][nH]1,-11.8%,15µM*,3.55µM*,-29.9%,u,8.1%

# Screens (PubChem BioAssay)
